Among the test systems are NCI-H23 lung; NCI-H226 lung; NCI-H322M lung; HOP-62 NSCLC; NCI-H460 lung; HOP-92 NSCLC; NCI-H522 lung; A549/ATCC NSCLC; 786-0 renal; COLO 205 colon; DU-145 prostate; K-562 leukemia; MALME-3M melanoma; MDA-MB-231 breast; SF-268 CNS; SF-295 CNS; SF-539 CNS; M14 melanoma.
Assay in all cases: NCI-60 one-dose screen, 48 h (100 = growth as untreated, 0 = no growth, -100 = all killed)
Holding throughout (conditions): 10 µM unless noted

The panel holds about 83,000 compounds, 20% with a hit somewhere; the sample as a whole holds those more often.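 Interpretation: 100, growth as untreated; towards 0, rising growth inhibition; 0, no net growth; 0 to -100, cell death. Compounds scoring below 10 were considered active.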 Values without a mark were called inactive. Calls of active or inactive are those of the source.

`Cc1oc2nc[nH]c(=O)c2c1C(=O)/C=C/c1ccc(Cl)cc1Cl`: the growth was 90% in the assay with NCI-H23 lung; 107% with NCI-H226 lung; 92.4% in the assay with NCI-H322M lung; 92.6% in the assay on HOP-62 NSCLC; 93.4% in the assay on NCI-H460 lung; 95.5% in the assay on HOP-92 NSCLC. The growth was 39.1% in the assay on NCI-H522 lung; 78.7% in the assay on A549/ATCC NSCLC; 83.8% with 786-0 renal; 107% in the assay with COLO 205 colon; 78.2% in the assay on DU-145 prostate; 17.8% in the assay on K-562 leukemia. Further, the growth was 99.9% with MALME-3M melanoma; 89% in the assay on MDA-MB-231 breast; 94.6% in the assay with SF-268 CNS; 104% in the assay with SF-295 CNS; 93.3% with SF-539 CNS; 93.9% in the assay on M14 melanoma.
In the case of `Nc1nc(-c2cc3ccccc3o2)cc(=O)c(=O)[nH]1`, the growth is 105% in the assay with NCI-H23 lung; 95.7% in the assay with NCI-H226 lung; 95.4% with NCI-H322M lung; 96.6% with HOP-62 NSCLC; 98.1% in the assay on NCI-H460 lung; -2.74% (active) in the assay with HOP-92 NSCLC. The growth in the assay with NCI-H522 lung is 91.9%; in the assay with A549/ATCC NSCLC it was 110%; in the assay with 786-0 renal it was 107%; in the assay on COLO 205 colon it was 106%; in the assay on DU-145 prostate, 108%; with K-562 leukemia, 103%. Also, the growth with MALME-3M melanoma is 94.3%; in the assay with MDA-MB-231 breast, 98.3%; in the assay on SF-268 CNS, 96.5%; with SF-295 CNS it was 109%; in the assay with SF-539 CNS, 89.3%; in the assay on M14 melanoma, 106%.
For the molecule `Clc1nc(Cl)c2ncn(C/C=C/Cn3cnc4c(Cl)nc(Cl)nc43)c2n1`, the growth was 94.7% in the assay with NCI-H23 lung; 94.2% in the assay on NCI-H226 lung; 94.6% in the assay with NCI-H322M lung; 94.3% in the assay with HOP-62 NSCLC; 84.5% in the assay with NCI-H460 lung; -13.3% (active) in the assay with HOP-92 NSCLC. Moreover, the growth in the assay with NCI-H522 lung is 27.7%; in the assay on A549/ATCC NSCLC it was 71.6%; in the assay with 786-0 renal it was 93.2%; in the assay with COLO 205 colon it was 63.3%; with DU-145 prostate it was 44.2%; in the assay on K-562 leukemia, 17.4%. Further, the growth was 111% with MALME-3M melanoma; 96.4% in the assay with MDA-MB-231 breast; 62.3% in the assay with SF-268 CNS; 60.4% in the assay with SF-295 CNS; 46.8% in the assay with SF-539 CNS; 101% with M14 melanoma.
With `COc1ccc(/C=C2\Oc3cc(OCCN4CCCC4)ccc3C2=O)c(OC)c1`, the growth with NCI-H23 lung was 88.5%; in the assay with NCI-H226 lung, 97.8%; with NCI-H322M lung, 101%; with HOP-62 NSCLC it was 84.3%; in the assay with NCI-H460 lung, 93.9%; with HOP-92 NSCLC, 79.7%. Also, the growth is 104% with NCI-H522 lung; 99.4% in the assay with A549/ATCC NSCLC; 88.2% in the assay on 786-0 renal; 92.8% with COLO 205 colon; 90.8% with DU-145 prostate; 2.26% (active) with K-562 leukemia. The growth was 102% in the assay on MALME-3M melanoma; 88.7% with MDA-MB-231 breast; 95.1% in the assay on SF-268 CNS; 100% in the assay on SF-295 CNS; 87.4% in the assay on SF-539 CNS; 98.9% in the assay on M14 melanoma.
As for `CCN1C(=O)N(CC)C2Nn3c(s/c(=C4\C(=O)N(C5CCCC5)c5ccccc54)c3=O)=NC21` (centres undefined), the growth is 53.9% with NCI-H23 lung; 91.8% in the assay on NCI-H226 lung; 94.8% in the assay with NCI-H322M lung; 50% in the assay on HOP-62 NSCLC; 43.9% with NCI-H460 lung; 67.4% in the assay on HOP-92 NSCLC. The growth in the assay with NCI-H522 lung was 28%; in the assay with A549/ATCC NSCLC, 54.4%; in the assay with 786-0 renal it was 63.6%; in the assay on COLO 205 colon, 26.2%; with DU-145 prostate it was 43.6%; in the assay on K-562 leukemia, 22%. For the same molecule, the growth in the assay with MALME-3M melanoma is 70.9%; in the assay with MDA-MB-231 breast, 58.1%; in the assay with SF-268 CNS, 59.5%; with SF-295 CNS, 60.6%; in the assay on SF-539 CNS, 37%; in the assay on M14 melanoma, 91.9%.
As for `CCCCCCCCCCCCCCCCCCOc1cccc(CCOP(=O)(O)OCC[N+](C)(C)C)c1`, the growth in the assay on NCI-H23 lung was 96.3%; in the assay on NCI-H226 lung, 95.3%; in the assay with NCI-H322M lung it was 105%; in the assay on HOP-62 NSCLC, 72.2%; with NCI-H460 lung, 60.7%; with HOP-92 NSCLC it was 72.9%. Further, the growth is 72% with NCI-H522 lung; 84.9% with A549/ATCC NSCLC; 91.2% in the assay on 786-0 renal; 97.4% in the assay with COLO 205 colon; 95.9% in the assay with DU-145 prostate; 116% in the assay with K-562 leukemia. Besides, the growth in the assay with MALME-3M melanoma was 101%; in the assay on MDA-MB-231 breast, 95.5%; with SF-268 CNS it was 68%; with SF-295 CNS, 87.2%; with SF-539 CNS, 95.1%; in the assay with M14 melanoma it was 93.4%.
On to `CCN1C(=O)N(CC)C2C1NN=c1s/c(=C\c3ccccn3)c(=O)n12` (centres undefined), for which the growth was 34.5% in the assay with NCI-H23 lung; 92.2% with NCI-H226 lung; 45.8% in the assay on NCI-H322M lung; 11.6% in the assay with HOP-62 NSCLC; 8.89% (active) in the assay with NCI-H460 lung; 37.3% with HOP-92 NSCLC. The growth was 15.1% in the assay with NCI-H522 lung; 32.5% in the assay with A549/ATCC NSCLC; 22.3% with 786-0 renal; -2.81% (active) with COLO 205 colon; 9.45% (active) in the assay on DU-145 prostate; 8.75% (active) in the assay with K-562 leukemia. Also, the growth was 22.4% in the assay on MALME-3M melanoma; 45.5% in the assay with MDA-MB-231 breast; 74.2% in the assay with SF-268 CNS; 3.21% (active) with SF-295 CNS; -19.8% (active) in the assay on SF-539 CNS; 13% in the assay with M14 melanoma.
On to `COc1ccc(C(=O)N2CCN(C(=O)c3cc(OC)c(OC)c(OC)c3)CC2)cc1OCCCCOc1cc2c(cc1OC)C(=O)N1CCC[C@H]1C=N2`, for which the growth is 82.2% in the assay on NCI-H23 lung; 105% in the assay on NCI-H226 lung; 141% in the assay with NCI-H322M lung; 105% in the assay on HOP-62 NSCLC; 121% in the assay on NCI-H460 lung; 70.9% in the assay with HOP-92 NSCLC. In addition, the growth in the assay on NCI-H522 lung is 102%; with A549/ATCC NSCLC, 76.8%; in the assay with 786-0 renal, 108%; in the assay on COLO 205 colon, 107%; in the assay on DU-145 prostate it was 113%; with K-562 leukemia it was 116%. For the same molecule, the growth was 126% with MALME-3M melanoma; 82.4% in the assay with MDA-MB-231 breast; 126% with SF-268 CNS; 109% in the assay with SF-295 CNS; 98.9% in the assay with SF-539 CNS; 115% in the assay with M14 melanoma.

The values above are taken from PubChem BioAssay (NCI).
